Results on 65 molecules are retold here after PubChem BioAssay AID588382 (National Center for Advancing Translational Sciences (NCATS), 2011).

Out of some 1,300 compounds screened, about 150 (12%) were called active. Where a call stands in place of a potency, no number is given. About 30% were inconclusive and are not listed. Calls come from the whole dose curve; as a rule, active = well fitted cell-killing curve with a large enough effect; inconclusive = small, poorly fitted or top-dose-only effect, or effect the other way; inactive = flat fitted curve, though single readings scatter. Only a selection was taken, and actives are over-represented in it overall.
Potency is the fitted concentration of half-maximal effect.

A short description of this test: qHTS of small molecules that selectively kill Giardia lamblia: Hit Validation in HepG2 cytotox.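 Note: compound exposure lasted overnight at 37 deg C; nearly all actives have a fitted effect of over 55% in size.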 Particulars: cell viability; Potency: HepG2 cytotoxicity; series mostly up to 38.3 µM. Summed up:
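HepG2 cells seeded and incubated overnight at 37 deg C, then 23 nL compound added by pintool and incubated overnight at 37 deg C. Viability read as ATP luminescence with ATPLite after 15 min at room temperature.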
With `Cc1ccc(OCc2ccc([N+](=O)[O-])cc2)c([N+](=O)[O-])n1`, the Potency result was “inactive”.
For `O=C1c2ccc3c4c(ccc(c24)C(=O)N1CCCCO)C(=O)N(CCCCO)C3=O`, the Potency is 4.14 µM (active).
To `CN(C)c1ccc2nsnc2c1[N+](=O)[O-]` belongs “inactive”; to `CCOC(=O)N1C(C)CN(/[N+]([O-])=N/Oc2ccc([N+](=O)[O-])cc2[N+](=O)[O-])CC1C` (stereo not given), “inactive”; to `CC(=O)OCON[N+]([O-])=NC(C)C`, “inactive”.
As for `O=C(O)C1CCN(c2ccccc2[N+](=O)[O-])CC1`, the Potency result is “inactive”.
To `Cn1c([N+](=O)[O-])cnc1N1CCN(c2nncs2)C1=O` belongs “inactive”.
Then `O=C(COc1cccnc1[N+](=O)[O-])NCCc1ccc(Cl)cc1Cl`, with “inactive”.
Then `CC(C)(C)C1C/C(=C/c2ccccn2)C(=O)/C(=C/c2ccccn2)C1` (stereo not given), with 0.585 µM (active); and `Cc1cccc(N2CCN(Cc3ccc([N+](=O)[O-])o3)CC2)c1C`, with “inactive”; and `O=[N+]([O-])c1ccc(/C=[N+](\[O-])CCO)o1`, with “inactive”.
Take `O=[N+]([O-])c1ccc(Oc2cccc(Br)c2)c2ccncc12`: the Potency result was “inactive”.
To `Cc1cc(C)cc(Oc2ccc(NC(=O)C3CC=CCC3C(=O)O)cc2)c1` (stereo not given) belongs “inactive”; to `CNN/C(N=Cc1ccc([N+](=O)[O-])s1)=N\S(=O)(=O)c1cc(C)c(Cl)cc1SCc1ccccc1`, “inactive”.
To `Cc1ccc(OCC(=O)c2cc(C)n(C)c2C)c([N+](=O)[O-])n1` belongs “inactive”.
For `NC(=O)c1ccc(Nc2ccc([N+](=O)[O-])cc2[N+](=O)[O-])cc1`, the Potency entry is “inactive”.
Then `CN(C)c1cc(NC(=O)CNC(C)(C)CC(C)(C)C)c2ccccc2n1`, with “inactive”; and `O=[N+]([O-])c1ncccc1Oc1nc(-c2cccnc2)nc2ccccc12`, with “inactive”; and `Cc1cc(C)nc(N/N=C/c2ccc(Cl)cc2)n1`, with “inactive”.
With `COc1ccc2c(c1)[n+](=O)c(C(C)=O)c(C)n2[O-]`, the Potency entry was “inactive”.
Then `COc1cc2c(cc1OC)CN(C(=O)c1ccc([N+](=O)[O-])o1)CC2`, with “inactive”.
To `O=C(c1ccco1)N1CCN(Cc2cc(=O)c(OCc3ccc([N+](=O)[O-])cc3)co2)CC1` belongs “inactive”; to `O=[N+]([O-])/C(Cl)=C(/NCCO)C(Cl)=C(Cl)Cl`, “inactive”.
Then `Cc1cnc([N+](=O)[O-])n1CCOC(=O)NC(=O)c1ccccc1Cl`, with “inactive”.
As to `Cc1ncc([N+](=O)[O-])n1CCN1C(=O)c2ccccc2C1=O`, the Potency result is “inactive”.
To `N#C/C(=C(/O)c1ccc([N+](=O)[O-])o1)c1nc2ccccc2[nH]1` belongs 3.69 µM (active).
Then `CC(=O)c1ccc(NC(=O)COC(=O)c2ccccc2N=Nc2ccc(N(C)C)cc2)cc1`, with “inactive”; and `CC(NC(=O)C12CC3CC(CC(C3)C1)C2)C(=O)NN=Cc1ccc([N+](=O)[O-])o1` (stereo not given), with “inactive”.
With `Cc1ccccc1C(=O)N1CCN(c2ccc(NC(=O)c3ccc([N+](=O)[O-])o3)cc2)CC1`, the Potency is 3.29 µM (active).
Consider `O=C(c1ccc([N+](=O)[O-])o1)N1CCOCC1`, for which the Potency result was “inactive”.
Then `Cc1ccccc1N1CCN(Cc2ccc([N+](=O)[O-])o2)CC1`, with “inactive”; and `O=C(c1ccc([N+](=O)[O-])o1)N1CCN(Cc2ccccc2)CC1`, with “inactive”; and `COCCNc1cc(NCCOC)c([N+](=O)[O-])cc1[N+](=O)[O-]`, with “inactive”.
With `CC1CCN(c2c([N+](=O)[O-])nn(-c3ccc4c(c3)OCCO4)[n+]2[O-])CC1`, the Potency result was “inactive”.
To `CN1C(=O)/C(=C/c2ccc(O)c([N+](=O)[O-])c2)N(C)C1=S` belongs “inactive”; to `O=[N+]([O-])c1ccc(O/N=[N+](\[O-])N2CCCCC2)c([N+](=O)[O-])c1`, “inactive”; to `Cc1cc(C2=NNC(=NC3CC3)SC2)c(C)n1-c1ccccc1F`, 0.927 µM (active).
Take `COc1ccc(C(=O)COC(=O)c2ccccc2NS(=O)(=O)c2ccc(O)c([N+](=O)[O-])c2)cc1`: the Potency result was “inactive”.
Turning to `CC(C)CNC(=S)NC(=O)c1csc([N+](=O)[O-])c1`, the Potency entry is “inactive”.
Regarding `O=C(N/N=C/c1ccc([N+](=O)[O-])o1)C1CC1`, the Potency result is “inactive”.
To `Cc1cc(NC(=O)c2ccc([N+](=O)[O-])o2)ccc1NC(=O)c1ccco1` belongs 2.93 µM (active); to `Cc1cc(C)c2sc(NC(=O)c3ccc([N+](=O)[O-])o3)nc2c1`, “inactive”.
To `C[C@@H]1CN([C@H](C)CO)C(=O)c2cc(NC(=O)Nc3ccc4c(c3)OCO4)ccc2O[C@H]1CN(C)Cc1ccncc1` belongs “inactive”; to `COc1ccc(C(=O)c2c3ccc(C(F)(F)F)cc3[n+]([O-])n2CCCN)cc1`, “inactive”.
Then `O=C(Nc1ccc2c(c1)OCCO2)c1cc(-c2ccccn2)nc2ccc(Br)cc12`, with “inactive”.
For the molecule `Cc1[nH]n(S(=O)(=O)c2ccccc2)c(=O)c1N=Nc1cccc(Cl)c1`, the Potency result was “inactive”.
Then `O=C(COc1cccnc1[N+](=O)[O-])Nc1cc(S(=O)(=O)N2CCCCC2)ccc1Cl`, with “inactive”; and `COc1ccc2oc(=Nc3ccccc3)c(-c3nc4ccccc4[nH]3)cc2c1`, with 7.36 µM (active); and `O=C(CCCn1cnc([N+](=O)[O-])n1)Nc1cccc(Cl)c1Cl`, with “inactive”.
To `O=C(Nc1ncc([N+](=O)[O-])s1)c1cccc([N+](=O)[O-])c1` belongs 3.29 µM (active); to `CC(=O)Nc1ccc(NC(=O)c2c([N+](=O)[O-])cnn2C)cc1`, “inactive”.
To `CC1(C)CC2CC(C)(CN2S(=O)(=O)c2cccc(C(=O)O)c2)C1` (stereo not given) belongs “inactive”; to `O=[N+]([O-])c1ccc(/C=N/Nc2ncccc2[N+](=O)[O-])s1`, “inactive”.
On to `Cc1[nH]n(S(=O)(=O)Cc2ccccc2)c(=O)c1N=Nc1ccccc1Cl`, for which the Potency entry was “inactive”.
To `O=[N+]([O-])c1cc(C(F)(F)F)ccc1Oc1cccnc1[N+](=O)[O-]` belongs “inactive”; to `Cc1cnc([N+](=O)[O-])n1CCOC(=O)NC(=O)c1cccc(F)c1`, “inactive”; to `O=c1c2ccccc2nc(/C=C/c2ccc([N+](=O)[O-])o2)n1CCCO`, 3.69 µM (active).
Then `O=C(Nc1ccc(Cl)cn1)c1ccccc1[N+](=O)[O-]`, with “inactive”.
Then `Cc1ccc(-c2csc(NC(=O)c3ccc([N+](=O)[O-])o3)n2)cc1`, with 11.7 µM (active).
Consider `Cc1ccc(C(=O)c2c3ccc([N+](=O)[O-])cc3[n+]([O-])n2CCCC(N)=O)cc1`, for which the Potency result was “inactive”.
To `Cc1ccccc1-c1nc2c(=O)n(C)c(=O)nc-2n(C)n1` belongs 3.29 µM (active); to `O=C(Nc1ccc(S(=O)(=O)N2CCCC2)cc1)c1ccc([N+](=O)[O-])o1`, 2.93 µM (active).
To `O=[N+]([O-])c1ccc(/C=C/C2=NN(c3ccccc3)C(c3ccco3)C2)o1` (stereo not given) belongs “inactive”.
Then `CCCc1nc2c(=O)n(C)c(=O)nc-2n(C)n1`, with 8.26 µM (active); and `O=C(Nc1ccc(N2CCN(Cc3ccccc3F)CC2)cc1)c1ccc([N+](=O)[O-])o1`, with 2.93 µM (active).
